Screening results from PubChem BioAssay.
Rows were chosen to be rich in hits. Some 3.3% of all compounds tested hit in one or more screens of this group.
TLR9-MyD88 inh: inhibitors of TLR9-MyD88 association in cells, primary screen, cell-based, CHO, BLA complementation, fluorescence; Toll-like receptor 9 (Homo sapiens) + Myeloid differentiation primary response protein …; CCF4 FRET ratio; inhibition, % at 4.98 µM; hit rate 0.21% among 340,000;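 active means inhibition above the mean over all tested compounds plus 3 SD, cut at about 21% in these data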;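 further: 0% = DMSO only wells and 100% = clavulanate BLA inhibitor control wells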
PRMT1 inh: PRMT1 methyltransferase inhibitors, primary screen, biochemical, fluorescence polarization | inhibition, % at 2.79 µM | hit rate 1.3% among 370,000 | recombinant PRMT1, activity-based probe fluorescence polarization | Protein arginine N-methyltransferase 1 (Homo sapiens), Q99873;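 active means inhibition above about 21% made by adding two undisclosed values, limit read from the data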
NOD2 RIPK2 PPI: NOD2-RIPK2 binding disruptors in cells, primary screen, fluorescence, CHO cells, BLA complementation. Receptor-interacting serine/threonine-protein kinase 2 (Homo sapiens), O43353. CCF4 ratio. inhibition, % at 4.98 µM. hit rate 0.38% among 360,000; in the data active means inhibition above about 21%;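 further: 0% = vehicle only and 100% = reference blocker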
Target sequence (O43353 whole entry, looked up): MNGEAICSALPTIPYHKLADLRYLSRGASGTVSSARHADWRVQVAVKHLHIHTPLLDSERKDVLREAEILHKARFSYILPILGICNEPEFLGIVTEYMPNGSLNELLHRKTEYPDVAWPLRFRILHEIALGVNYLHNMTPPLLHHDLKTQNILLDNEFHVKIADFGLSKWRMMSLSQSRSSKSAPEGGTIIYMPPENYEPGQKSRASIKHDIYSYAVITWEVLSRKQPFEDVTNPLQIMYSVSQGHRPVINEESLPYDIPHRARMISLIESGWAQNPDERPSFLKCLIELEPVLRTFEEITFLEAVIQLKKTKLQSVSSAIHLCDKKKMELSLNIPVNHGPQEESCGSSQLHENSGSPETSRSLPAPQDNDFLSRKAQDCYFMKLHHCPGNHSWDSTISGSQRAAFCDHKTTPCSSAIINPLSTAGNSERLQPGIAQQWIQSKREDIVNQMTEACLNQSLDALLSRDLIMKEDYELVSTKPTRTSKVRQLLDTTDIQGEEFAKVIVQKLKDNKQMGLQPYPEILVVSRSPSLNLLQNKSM
rCAG RNA binder: binders of r(CAG) RNA repeats, primary screen, biochemical, fluorescence; hit rate 1.3% among 370,000; inhibition, % at 3 µM; r(CAG) RNA repeat, TO-PRO-1 dye displacement fluorescence;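 active means inhibition above the plate cutoff, the mean of all test compounds on that plate plus 3 SD, cut at about 35% in these data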;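 further: 0% = DMSO alone and 100% = 100 µM mitoxantrone as full dye displacement; higher means more dye released from RNA so lower well fluorescence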
TLR4 MyD88 comp: inhibitors of TLR4-MyD88 association in cells, primary screen, cell-based, HeLa CL3-4, BLA complementation, FRET ratio. HeLa CL3-4 TLR4/MyD88 BLA complementation. inhibition, % at 8.4 µM. hit rate 0.18% among 200,000. AID 861, 2007; in the data active means inhibition above about 25%;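 further: 0% = vehicle and 100% = reference inhibitor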
ABHD5-PLIN5 inh: ABHD5-PLIN5 interaction inhibitors, primary screen, cell lysate, split luciferase complementation, luminescence; Perilipin-5 (Homo sapiens) + 1-acylglycerol-3-phosphate O-acyltransferase ABHD5 (Homo …; AID 602281, 2012; Split G. princeps luciferase complementation, 4 h; inhibition, % at 4 µM; hit rate 0.78% among 360,000;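 active means inhibition above the mean inhibition across every tested compound plus 3 SD, cut at about 22% in these data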;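 further: 0% = DMSO only wells and the 100% control is not disclosed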
PRMT1 inh conf: PRMT1 methyltransferase inhibitors, confirmation, biochemical, fluorescence polarization, triplicate. hit rate 42% among 3,300. shares compounds with PRMT1 inh. AID 687036, 2013. recombinant His-PRMT1, activity-based probe fluorescence polarization. inhibition, % at 2.79 µM;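 active means mean inhibition across replicates above the hit cutoff derived for the earlier primary screen, cut at about 22% in these data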
Active calls of the source: *; · = no result given.

SMILES	TLR9-MyD88 inh	PRMT1 inh	NOD2 RIPK2 PPI	rCAG RNA binder	TLR4 MyD88 comp	ABHD5-PLIN5 inh	PRMT1 inh conf
Cc1ccc(N2C(=O)CC(Sc3cccs3)C2=O)cc1 (stereo not given)	-9.6	66.0*	-0.7	-2.2	·	-0.8	51.4*
CCOc1ccsc1C(=O)O	3.3	-4.5	8.2	-0.9	·	-5.0	·
C[C@H]1C2CC(OC(=O)Nc3ccccc3C(F)(F)F)C(C2)[C@H]2CCCCN21 (stereo not given in full)	·	3.8	·	6.7	·	·	·
COc1ccc(S(=O)(=O)Nc2ccc(S(=O)(=O)N(C)C)cc2)cc1[N+](=O)[O-]	5.7	-1.5	5.4	10.2	-4.8	9.9	·
Cc1ccc(S(=O)(=O)NCC23C=CC(O2)C2C(=O)N(c4ccccc4)C(=O)C23)cc1 (stereo not given)	-1.2	80.9*	-2.8	-0.7	-21.3	15.1	11.0
CC(=O)Nc1ccc(SC[C@H](Cc2ccccc2)N2CC[C@@H](C(C)(C)C)CCC2=O)cc1	-6.0	51.5*	8.4	1.8	·	-7.2	39.4*
COc1ccc(NC(=O)C2C3C=CC(O3)C2C(=O)O)cc1 (stereo not given)	10.6	36.0*	8.9	-0.8	·	2.0	8.5
COc1ccc(C(C(=O)NC(C)(C)C)N(C(=O)CCC(=O)Nc2cc(C)on2)c2c(C)cccc2C)cc1 (stereo not given)	3.0	-3.6	-8.4	0.0	·	-1.0	·
COc1ccccc1-n1c(SCc2cc(=O)oc3cc(O)ccc23)nc2ccccc2c1=O	-9.7	1.8	-14.3	32.2	6.0	5.2	·
O=C(COc1ccc(Cl)cc1)Nc1ncc([N+](=O)[O-])s1	-9.1	-1.2	-8.8	19.5	1.8	-0.2	·
COc1cc2[nH]c(Cl)c([N+](=O)[O-])c2cc1OC	-5.7	30.3*	2.9	-1.6	·	0.6	15.0
Cc1cc(C)c2c(=O)n(CC(=O)Nc3ccc(Br)c(C)c3)sc2n1	11.3	92.7*	-6.3	5.6	·	6.7	97.5*
COc1ccc(C(=O)CSC#N)cc1OC	4.1	40.7*	-12.5	4.8	2.4	-19.2	22.7*
CC(=O)c1ccc(NC(=O)C(C)OC(=O)/C=C/c2ccco2)cc1 (stereo not given)	7.1	30.8*	-0.2	21.3	·	6.1	0.7
CCc1c(O)nc(SCC(=O)Nc2ccc(Br)cc2)n(-c2ccc(C)cc2)c1=O	-1.1	45.4*	0.3	32.2	·	-7.2	33.1*
O=C(O)/C=C/C(=O)Nc1ccc(SC(F)(F)F)cc1	7.1	6.7	1.6	1.1	0.2	-0.6	·
CCc1ccc2nc(N(CCN(C)C)C(=O)c3ccc4ncsc4c3)sc2c1	-3.1	42.6*	-8.2	-6.0	·	-14.6	2.8
O=C(CSC1=NCCN1)Nc1ccccc1[N+](=O)[O-]	-9.2	54.8*	1.2	-3.6	-8.4	-3.9	19.3
Cc1ccc(-n2cnc3c(=O)[nH]cnc32)cc1[N+](=O)[O-]	7.6	-6.7	-11.0	-0.2	·	-3.9	·
CCOC(=O)C1CCCN(C2CC(=O)N(c3cccc(C)c3)C2=O)C1 (stereo not given)	3.7	63.1*	-4.3	-1.2	4.5	2.7	9.6
Cc1cccc(C2NC(=O)c3c(sc(C)c3C)N2)c1O (stereo not given)	1.7	52.6*	9.8	5.8	-7.5	-39.3	2.3
CCOC(=O)c1cc2c(ccn2C)n1CC(=O)N(Cc1ccccc1)c1ccccc1	9.7	29.4*	-6.4	9.8	11.3	-6.7	6.2
Cc1ccc(S(=O)(=O)NCCC(=O)NC2CCC(C)CC2)cc1 (stereo not given)	-1.3	5.2	-5.6	1.9	·	0.9	·
O=S1(=O)CC(O)C(O)CS1 (stereo not given)	·	81.4*	-17.2	2.5	·	4.7	84.9*
CC(/C=C1\SC(=S)N(NC(=O)c2ccc(C)cc2)C1=O)=C\c1ccccc1	9.7	·	-5.1	·	-1.1	1.0	·
SMILES	TLR9-MyD88 inh	PRMT1 inh	NOD2 RIPK2 PPI	rCAG RNA binder	TLR4 MyD88 comp	ABHD5-PLIN5 inh	PRMT1 inh conf
Cc1ccccc1C(=O)NC1CCCCN(Cc2cccc(F)c2)C1=O (stereo not given)	·	2.9	·	-1.0	·	·	·
Cc1ccc(/C=C/C(=O)Nc2cccc(S(=O)(=O)N3CCOCC3)c2)o1	-1.7	35.9*	-0.2	13.4	2.3	12.2	5.3
COc1cc(/C=N/NC(=O)c2ccc(NS(=O)(=O)c3cccs3)cc2)cc(OC)c1O	-5.2	-3.0	0.1	7.6	·	-1.2	·
CC(OC(=O)/C=C/c1ccco1)C(=O)Nc1cccc([N+](=O)[O-])c1 (stereo not given)	-1.6	-0.7	-15.8	5.9	6.2	1.6	·
CCOC(=O)C1=NN(c2ccc(OC)cc2)C2C(=O)N(c3ccccc3OC)C(=O)C12 (stereo not given)	-9.0	-2.3	-5.9	3.2	·	-0.8	·
CC(C)C[C@H]1COc2ccc(Cl)cc2S(=O)(=O)N1Cc1cn(Cc2ccc(C(F)(F)F)cc2)nn1	·	-1.8	·	3.9	·	·	·
CCCOc1ccc(NC(=O)CC2C(=O)OCC3CCCCN32)cc1 (stereo not given)	-1.1	35.7*	2.3	2.1	·	9.4	2.6
O=C(Nc1ccc(Nc2ccccc2)cc1)c1ccc(Cl)c([N+](=O)[O-])c1	5.1	0.8	4.1	17.3	·	-6.6	·
COc1cc(N)c(Cl)cc1C(=O)OCC(=O)NCC1CCCCC1	9.3	33.9*	0.6	0.6	·	2.8	-7.6
COc1ccc(S[C@]2(C(=O)N(C)C)CC(=O)N(C(=O)c3ccccc3)[C@@H]2c2ccc(OC)cc2)cc1	·	84.2*	·	5.8	·	·	72.1*
O=C(Nc1ccc(Br)cc1)OCCN1CCCC12CCC(c1ccccc1)CC2 (stereo not given)	·	-2.9	·	·	·	·	·
O=C1CC(c2ccco2)CC(O)=C1C=Nc1cc(Cl)cc(Cl)c1 (stereo not given)	9.8	27.8*	-0.1	30.8	1.4	4.8	13.3
CCOc1ccc(N2C(=O)CC(N3CCC(NC(=O)Nc4ccccc4)CC3)C2=O)cc1 (stereo not given)	2.5	64.3*	5.6	-4.3	-2.0	0.6	5.9
O=C(c1ccccc1)c1nc[nH]c1C(=O)Nc1ccccc1	-5.7	2.1	-9.2	5.7	5.2	2.6	·
C=CCOc1cccc(C2C(C(=O)c3ccc(C)o3)=C(O)C(=O)N2c2nccs2)c1 (stereo not given)	2.2	62.5*	-1.1	1.2	2.1	-12.1	38.0*
O=C(O)CCSCC(=O)c1ccc2c(c1)OCCO2	-0.4	32.2*	0.7	2.0	6.5	-7.3	4.1
O=C1CC(NCc2ccccc2)C(=O)N1c1ccc(F)cc1 (stereo not given)	·	12.9	-4.8	4.2	3.9	1.6	·
